Shh pathway inh = blocks Sonic Hedgehog signaling; inhibition, % (no concentration beside the values); AID 2313; hit rate 2.1% among 22,000; Shh-LIGHT2 Gli-luciferase reporter, 30 h;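 active = mean inhibition across valid replicates above about 65%, limit read from the data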;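 note: pathway switched on by Shh-conditioned medium diluted 1 in 25 in low serum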
MITF inh = MITF inhibition. TRPM1 promoter luciferase, luminescence, 24 h. inhibition, % (test concentration not listed). hit rate 0.28% among 37,000. AID 2240; in the data active = inhibition above about 85%;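 note: human melanocyte line stably carrying TRPM1 promoter luciferase reporter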
NOMO-1 viab = STK33 inhibitor candidate reducing NOMO-1 cell viability. NOMO-1 AML viability, CellTiter-Glo luminescence, 72 h. inhibition, % (no concentration beside the values). hit rate 7.5% among 37,000. AID 2330; in the data active = inhibition above about 80%
An asterisk follows results filed as active; ? = inconclusive; nt = no result given; ! = not active in a repeat. Most compounds without a hit are left out; they make up all but 8.1% or so of the library.

SMILES | Shh pathway inh | MITF inh | NOMO-1 viab
C[C@H](CO)N1C[C@H](C)[C@H](CN(C)Cc2ccc(Oc3ccccc3)cc2)Oc2ccc(NS(=O)(=O)c3cccs3)cc2C1=O | 25 | 4 | 48
CC(C)N1CCN(c2ccc(OC[C@H]3CO[C@](Cn4cncn4)(c4ccc(Cl)cc4Cl)O3)cc2)CC1 | 45 | -6 | 31
COc1ccc(C(=O)COC(=O)CN2C(=O)C3CC=CCC3C2=O)cc1 (centres undefined) | -15 | -9 | 31
CCC1SC2=NCN(c3ccccc3)CN2C1=O (centres undefined) | -48 | 6 | 101*
COc1ccc(NC(=O)C(C)Oc2ccccc2)c([N+](=O)[O-])c1 (centres undefined) | nt | -84 | 23
Cc1cc(=O)c2c(O)c(C)c(O)cc2o1 | -4 | 4 | -4
C[C@@H]1CN([C@@H](C)CO)C(=O)c2cccc(NC(=O)Nc3ccccc3)c2O[C@@H]1CN(C)Cc1ccc(C(=O)O)cc1 | 19 | -9 | 10
C[C@@H]1CN([C@H](C)CO)C(=O)c2cccc(NC(=O)Nc3ccccc3)c2O[C@@H]1CN(C)Cc1ccc(C(F)(F)F)cc1 | -43 | -6 | 38
C[C@H]1CN([C@@H](C)CO)C(=O)c2cc(NC(=O)CCCCCC(=O)Nc3ccccc3N)ccc2O[C@H]1CN(C)Cc1ccc(Cl)c(Cl)c1 | nt | 37 | 111*
Cc1noc(C)c1S(=O)(=O)N(C)C[C@@H]1OCCCC[C@@H](C)Oc2ccc(NC(=O)Cc3ccccc3)cc2C(=O)N([C@H](C)CO)C[C@@H]1C | 5 | -7 | 3
C[C@H]1CN([C@@H](C)CO)C(=O)c2cc(NC(=O)Nc3cccc4ccccc34)ccc2O[C@H]1CN(C)Cc1ccc(C(F)(F)F)cc1 | nt | 29 | 1
C[C@H]1CN([C@@H](C)CO)C(=O)Cc2cc(NS(=O)(=O)c3ccccc3)ccc2O[C@@H]1CN(C)C(=O)NC1CCCCC1 | 1 | -10 | 0
Cc1noc(C)c1S(=O)(=O)Nc1ccc2c(c1)CC(=O)N([C@H](C)CO)C[C@H](C)[C@H](CN(C)Cc1ccc(C(=O)Nc3ccccc3N)cc1)O2 | nt | 42 | 142*
O=C(CC(NC1CCCCC1)C(=O)O)Nc1cccc(Cl)c1 (centres undefined) | nt | -11 | 11
C[C@@H]1CN([C@@H](C)CO)C(=O)c2cc(NC(=O)Nc3ccc(F)cc3)ccc2O[C@H]1CN(C)Cc1ccc(C(F)(F)F)cc1 | nt | 37 | 113*
C[C@H]1CN([C@@H](C)CO)C(=O)c2cccc(NC(=O)Nc3ccc(C(F)(F)F)cc3)c2O[C@H]1CN(C)S(=O)(=O)c1ccc(Cl)cc1 | 105* | -3 | 60
CC(NC(=O)Cn1c(-c2nonc2N)nc2ccccc21)c1ccccc1 (centres undefined) | nt | 7 | 20
C[C@H]1CN([C@@H](C)CO)C(=O)c2cccc(NS(=O)(=O)c3ccccc3)c2O[C@@H]1CN(C)Cc1ccc(C(=O)Nc2ccccc2N)cc1 | nt | -3 | ?
COc1cccc(NC(=O)CN(c2cc(Cl)c(Cl)cc2Cl)S(C)(=O)=O)c1 | nt | 10 | 40
C[C@H](CO)N1C[C@H](C)[C@@H](CN(C)S(=O)(=O)c2ccc(F)cc2)Oc2c(NC(=O)Nc3ccc(F)cc3)cccc2C1=O | 29 | 1 | 29
NC(CC(=O)O)c1cccc([N+](=O)[O-])c1 (centres undefined) | nt | 1 | -16
CC(C)=CCc1cc2c(c(CC=C(C)C)c1O)O[C@H](c1ccc(O)cc1)[C@@H](O)C2=O | 23 | -13 | 37
COc1cc(CO)ccc1OCc1cccc(C(=O)O)c1 | nt | 93* | 19
COC(=O)C(Cc1c[nH]c2ccccc12)NS(=O)(=O)c1ccc(CNC(=O)c2ccccc2)s1 (centres undefined) | 1 | 11 | 115*
C[C@@H]1CN([C@H](C)CO)C(=O)Cc2cc(NC(=O)Nc3ccc4c(c3)OCO4)ccc2O[C@H]1CN(C)Cc1ccccc1 | -15 | 2 | -1
SMILES | Shh pathway inh | MITF inh | NOMO-1 viab
C[C@@H]1CN([C@H](C)CO)C(=O)c2cc(NS(=O)(=O)c3ccc(F)cc3)ccc2O[C@H]1CN(C)Cc1ccc2c(c1)OCO2 | nt | -15 | -6
COC(=O)c1ccc(NC(=O)COc2cccc3ccccc23)cc1 | 48 | 16 | 6
Cn1nnnc1SCC(=O)c1ccc(O)c(O)c1 | nt | -20 | 31
COc1ccc(CN(C)C[C@@H]2Oc3ccc(NS(=O)(=O)c4ccc(OC)cc4)cc3CC(=O)N([C@H](C)CO)C[C@@H]2C)cc1 | nt | 0 | 45
CCOC(=O)c1c(NC(=O)c2ccc(Cn3cc(Br)cn3)o2)sc2c1CCCC2 | nt | 0 | 15
C[C@H]1CN([C@@H](C)CO)C(=O)Cc2cc(NC(=O)Nc3cccc4ccccc34)ccc2O[C@H]1CN(C)Cc1ccc(Cl)c(Cl)c1 | -37 | 3 | 88*
O=C(COc1ccccc1[N+](=O)[O-])Nc1ccc2oc(-c3ccc(Cl)cc3)nc2c1 | nt | -37 | -2
Cc1ccc(S(=O)(=O)N(C)C[C@@H]2Oc3ccc(NC(=O)C4CC4)cc3CC(=O)N([C@H](C)CO)C[C@H]2C)cc1 | -5 | 2 | 11
C[C@@H]1CN([C@@H](C)CO)C(=O)c2cccc(NS(=O)(=O)c3ccc(Cl)cc3)c2O[C@@H]1CN(C)Cc1ccc(C(=O)O)cc1 | -67 | -4 | -3
COc1ccc(S(=O)(=O)Nc2cccc3c2O[C@@H](CN(C)Cc2ccc(C(=O)Nc4ccccc4N)cc2)[C@@H](C)CN([C@@H](C)CO)C3=O)cc1 | nt | 15 | 112*
CC1(C)NC(=S)N(c2ccccc2)N1 | -49 | -24 | 31
COc1ccc(Br)cc1C(Nc1ccccn1)c1cc(Cl)c2cccnc2c1O (centres undefined) | nt | 51 | 114*
Cc1onc(-c2c(Cl)cccc2Cl)c1C(=O)ON1C(=O)CCC1=O | 16 | -8 | 70
CCOC(=O)Nc1cc(=O)c2ccccc2o1 | -56 | -10 | 119*
CC(C)(c1ccccc1)c1cc(CN2CCOCC2)c(O)c(CN2CCOCC2)c1 | nt | -2 | 32
C[C@@H]1CN([C@H](C)CO)C(=O)c2cccc(NC(=O)Nc3ccc(C(F)(F)F)cc3)c2O[C@H]1CN(C)Cc1ccncc1 | 10 | -7 | 42
C[C@@H]1CN([C@H](C)CO)C(=O)Cc2cc(NS(=O)(=O)c3ccc(Cl)cc3)ccc2O[C@@H]1CN(C)Cc1ccc(Cl)c(Cl)c1 | 26 | -3 | 117*
COc1ccc(Cl)cc1NC(=O)CN(c1ccc(Cl)c(C(F)(F)F)c1)S(C)(=O)=O | nt | 12 | 40
C[C@H](CO)N1C[C@H](C)[C@H](CN(C)Cc2ccc(C(=O)O)cc2)Oc2ccc(NC(=O)Nc3ccccc3)cc2C1=O | -9 | 4 | 2
CC(C)NC(=O)Nc1cccc2c1O[C@@H](CN(C)S(=O)(=O)c1ccc(F)cc1)[C@@H](C)CN([C@@H](C)CO)C2=O | 80* | -4 | -5
C[C@@H]1CN([C@@H](C)CO)C(=O)Cc2cc(NC(=O)Nc3ccc(C(F)(F)F)cc3)ccc2O[C@@H]1CN(C)S(C)(=O)=O | nt | 14 | 114*
C[C@H]1CN([C@@H](C)CO)C(=O)c2cccc(NS(=O)(=O)c3ccc(Cl)cc3)c2O[C@H]1CN(C)Cc1ccc(C(=O)Nc2ccccc2N)cc1 | nt | 3 | 118*

Screens from PubChem.
